From publication PMC7862700, “An all-to-all approach to the identification of sequence-specific readers for epigenetic DNA modifications on cytosine”

Assays:
Experiment in all cases: DAPPL (digital affinity profiling via proximity ligation, sequencing); 10 mM Tris-HCl pH 7.5, 50 mM NaCl, 1 mM DTT, 4% glycerol, room temperature, 30 min; GST-TFs on glutathione beads, 16-mer random dsDNA library, 0.1% formaldehyde crosslink after washing; high values mean tight binding
Details in all cases: protein: recombinant; tags: N-terminal GST; dsDNA, one strand shown
ERF = molecular target: T1, ERF (Homo sapiens, UniProt P50548 1-548)
T1 sequence: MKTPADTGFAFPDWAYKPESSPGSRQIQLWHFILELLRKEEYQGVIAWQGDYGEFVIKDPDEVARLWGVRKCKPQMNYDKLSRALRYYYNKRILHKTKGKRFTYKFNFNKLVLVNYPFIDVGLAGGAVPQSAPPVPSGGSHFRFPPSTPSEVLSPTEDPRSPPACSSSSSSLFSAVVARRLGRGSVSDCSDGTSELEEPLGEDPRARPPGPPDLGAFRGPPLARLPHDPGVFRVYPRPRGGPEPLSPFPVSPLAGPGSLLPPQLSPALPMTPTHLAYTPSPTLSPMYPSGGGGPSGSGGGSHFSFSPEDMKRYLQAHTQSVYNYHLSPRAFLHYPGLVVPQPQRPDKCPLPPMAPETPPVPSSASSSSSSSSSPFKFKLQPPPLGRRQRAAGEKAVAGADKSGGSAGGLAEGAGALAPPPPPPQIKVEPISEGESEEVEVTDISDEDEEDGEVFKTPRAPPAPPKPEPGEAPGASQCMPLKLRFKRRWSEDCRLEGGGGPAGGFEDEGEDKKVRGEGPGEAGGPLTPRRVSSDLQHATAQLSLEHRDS
Procedure, shortened: (§1)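 After expression in yeast as GST fusions, human transcription factors were bound to glutathione beads, DNA-barcoded and mixed with a tag-only sample. The pools were incubated with 200 nmole of a 16-mer random double-stranded DNA library in Tris/NaCl/DTT/glycerol buffer (30 min, room temperature), washed and crosslinked with 0.1% formaldehyde. Proximity ligation with BsaI/T4 ligase ran for 1 h at 37 °C, before PCR amplification and sequencing on an Illumina NextSeq500. Binding signal is a hexamer's read frequency for a factor divided by its frequency for the tag-only sample.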

ETV3L = molecular target: T2, ETV3L (Homo sapiens, UniProt Q6ZN32 1-361)
T2 sequence: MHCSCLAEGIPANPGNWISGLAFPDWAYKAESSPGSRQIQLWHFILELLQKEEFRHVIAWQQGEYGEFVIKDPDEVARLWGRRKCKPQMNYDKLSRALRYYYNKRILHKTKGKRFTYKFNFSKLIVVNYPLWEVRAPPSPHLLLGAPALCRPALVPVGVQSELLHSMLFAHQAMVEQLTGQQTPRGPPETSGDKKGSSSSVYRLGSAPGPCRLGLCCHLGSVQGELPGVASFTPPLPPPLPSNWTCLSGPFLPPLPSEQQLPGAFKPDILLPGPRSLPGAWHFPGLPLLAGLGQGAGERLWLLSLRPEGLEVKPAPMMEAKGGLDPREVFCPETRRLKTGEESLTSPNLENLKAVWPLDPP
Procedure, shortened: as §1

ETS2 = molecular target: T3, ETS2 (Homo sapiens, UniProt P15036 1-469)
T3 sequence: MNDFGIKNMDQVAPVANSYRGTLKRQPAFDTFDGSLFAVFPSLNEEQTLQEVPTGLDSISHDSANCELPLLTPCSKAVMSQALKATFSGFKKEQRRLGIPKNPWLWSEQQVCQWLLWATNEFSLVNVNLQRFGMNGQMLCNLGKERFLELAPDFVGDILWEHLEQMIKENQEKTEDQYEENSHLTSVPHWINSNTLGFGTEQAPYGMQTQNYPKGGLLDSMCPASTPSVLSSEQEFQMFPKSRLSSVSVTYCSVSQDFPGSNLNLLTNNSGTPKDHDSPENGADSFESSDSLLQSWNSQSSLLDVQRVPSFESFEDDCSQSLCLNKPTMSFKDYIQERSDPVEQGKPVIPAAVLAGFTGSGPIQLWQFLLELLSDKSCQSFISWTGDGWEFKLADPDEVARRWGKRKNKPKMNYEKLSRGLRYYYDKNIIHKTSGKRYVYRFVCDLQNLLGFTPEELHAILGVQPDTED
Procedure, shortened: as §1

SPDEF = molecular target: T4, SPDEF (Homo sapiens, UniProt O95238 1-335)
T4 sequence: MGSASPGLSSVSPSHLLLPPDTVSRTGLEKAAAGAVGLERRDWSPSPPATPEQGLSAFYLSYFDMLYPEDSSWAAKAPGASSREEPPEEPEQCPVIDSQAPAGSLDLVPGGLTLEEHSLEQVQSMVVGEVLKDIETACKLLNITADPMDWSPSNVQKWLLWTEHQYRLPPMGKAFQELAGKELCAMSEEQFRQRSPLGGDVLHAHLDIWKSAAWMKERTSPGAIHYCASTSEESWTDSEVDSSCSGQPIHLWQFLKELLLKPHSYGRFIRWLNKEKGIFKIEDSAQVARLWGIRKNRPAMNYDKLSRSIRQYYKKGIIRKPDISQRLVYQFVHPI
Procedure, shortened: as §1

ELF5 = molecular target: T5, ELF5 (Homo sapiens, UniProt Q9UKW6-2 1-255)
T5 sequence: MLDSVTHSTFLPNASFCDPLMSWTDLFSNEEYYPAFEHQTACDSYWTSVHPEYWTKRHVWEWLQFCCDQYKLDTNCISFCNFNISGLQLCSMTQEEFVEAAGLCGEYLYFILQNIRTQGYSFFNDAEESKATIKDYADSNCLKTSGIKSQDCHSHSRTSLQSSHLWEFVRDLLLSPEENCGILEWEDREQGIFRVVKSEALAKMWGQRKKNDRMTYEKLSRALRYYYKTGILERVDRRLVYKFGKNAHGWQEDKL
Procedure, shortened: as §1

ETV3 = molecular target: T6, ETV3 (Homo sapiens, UniProt P41162-2 1-143)
T6 sequence: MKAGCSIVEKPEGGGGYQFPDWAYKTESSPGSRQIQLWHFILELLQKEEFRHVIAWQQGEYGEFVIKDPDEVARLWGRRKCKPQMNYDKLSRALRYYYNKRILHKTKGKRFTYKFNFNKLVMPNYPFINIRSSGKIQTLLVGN
Procedure, shortened: as §1

ETV6 = ETV6 (Homo sapiens, UniProt P41212 1-452)
Procedure, shortened: as §1

ETV7 = molecular target: T7, ETV7 (Homo sapiens, UniProt Q9Y603 1-341)
T7 sequence: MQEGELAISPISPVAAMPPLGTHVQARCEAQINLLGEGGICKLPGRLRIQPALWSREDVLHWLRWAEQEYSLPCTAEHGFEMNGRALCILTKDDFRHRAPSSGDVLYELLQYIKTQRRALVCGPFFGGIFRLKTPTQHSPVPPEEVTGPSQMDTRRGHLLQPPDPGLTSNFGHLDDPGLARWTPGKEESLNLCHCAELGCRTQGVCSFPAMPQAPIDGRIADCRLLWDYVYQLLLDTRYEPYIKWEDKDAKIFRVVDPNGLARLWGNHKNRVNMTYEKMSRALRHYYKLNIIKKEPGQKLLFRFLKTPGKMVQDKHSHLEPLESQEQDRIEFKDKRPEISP
Procedure, shortened: as §1

Chain of ETV6 (P41212 whole entry): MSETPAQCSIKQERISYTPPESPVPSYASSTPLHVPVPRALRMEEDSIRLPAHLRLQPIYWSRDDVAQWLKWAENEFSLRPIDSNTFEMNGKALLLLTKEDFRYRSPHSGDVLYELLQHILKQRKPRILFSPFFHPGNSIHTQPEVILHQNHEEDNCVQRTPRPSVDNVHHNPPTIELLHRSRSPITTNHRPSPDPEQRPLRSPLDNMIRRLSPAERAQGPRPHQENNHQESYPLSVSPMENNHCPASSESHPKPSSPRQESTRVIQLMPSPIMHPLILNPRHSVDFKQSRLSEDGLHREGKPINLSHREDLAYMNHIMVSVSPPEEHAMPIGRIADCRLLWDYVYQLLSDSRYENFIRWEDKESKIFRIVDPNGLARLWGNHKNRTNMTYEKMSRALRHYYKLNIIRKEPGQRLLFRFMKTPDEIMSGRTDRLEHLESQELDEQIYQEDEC

Sequence | binding signal (ERF) | binding signal (ETV3L) | binding signal (ETS2) | binding signal (SPDEF) | binding signal (ELF5) | binding signal (ETV3) | binding signal (ETV6) | binding signal (ETV7)
GATACG | 1.12 fold enrichment (6-mer frequency, TF over GST control) | 1.1 fold enrichment (6-mer frequency, TF over GST control) | 1.11 fold enrichment (6-mer frequency, TF over GST control) | 1.35 fold enrichment (6-mer frequency, TF over GST control) | 1.1 fold enrichment (6-mer frequency, TF over GST control) | 1.12 fold enrichment (6-mer frequency, TF over GST control) | 1.09 fold enrichment (6-mer frequency, TF over GST control) | 
GCTCAG | 1.18 fold enrichment (6-mer frequency, TF over GST control) | 1.16 fold enrichment (6-mer frequency, TF over GST control) | 1.06 fold enrichment (6-mer frequency, TF over GST control) | 1.09 fold enrichment (6-mer frequency, TF over GST control) | 1.01 fold enrichment (6-mer frequency, TF over GST control) | 1.1 fold enrichment (6-mer frequency, TF over GST control) | 1.13 fold enrichment (6-mer frequency, TF over GST control) | 
TAGCAG | 1.11 fold enrichment (6-mer frequency, TF over GST control) | 1.07 fold enrichment (6-mer frequency, TF over GST control) | 1.02 fold enrichment (6-mer frequency, TF over GST control) |  | 1.05 fold enrichment (6-mer frequency, TF over GST control) |  |  | 1.07 fold enrichment (6-mer frequency, TF over GST control)
TGATCG | 1.24 fold enrichment (6-mer frequency, TF over GST control) | 1.09 fold enrichment (6-mer frequency, TF over GST control) | 1.03 fold enrichment (6-mer frequency, TF over GST control) |  | 1.04 fold enrichment (6-mer frequency, TF over GST control) | 1.11 fold enrichment (6-mer frequency, TF over GST control) | 1.12 fold enrichment (6-mer frequency, TF over GST control) | 1.03 fold enrichment (6-mer frequency, TF over GST control)
GAAAAA | 1.08 fold enrichment (6-mer frequency, TF over GST control) | 1.16 fold enrichment (6-mer frequency, TF over GST control) | 1.2 fold enrichment (6-mer frequency, TF over GST control) |  | 1.22 fold enrichment (6-mer frequency, TF over GST control) | 1.09 fold enrichment (6-mer frequency, TF over GST control) | 1.17 fold enrichment (6-mer frequency, TF over GST control) | 1.16 fold enrichment (6-mer frequency, TF over GST control)
GCTCGA | 1.24 fold enrichment (6-mer frequency, TF over GST control) | 1.26 fold enrichment (6-mer frequency, TF over GST control) | 1.19 fold enrichment (6-mer frequency, TF over GST control) |  | 1.1 fold enrichment (6-mer frequency, TF over GST control) | 1.14 fold enrichment (6-mer frequency, TF over GST control) | 1.25 fold enrichment (6-mer frequency, TF over GST control) | 1.11 fold enrichment (6-mer frequency, TF over GST control)
TGACTG | 1.15 fold enrichment (6-mer frequency, TF over GST control) | 1.16 fold enrichment (6-mer frequency, TF over GST control) | 1.17 fold enrichment (6-mer frequency, TF over GST control) | 1.05 fold enrichment (6-mer frequency, TF over GST control) |  |  | 1.06 fold enrichment (6-mer frequency, TF over GST control) | 
GCGCCC | 1.18 fold enrichment (6-mer frequency, TF over GST control) | 1.2 fold enrichment (6-mer frequency, TF over GST control) | 1.05 fold enrichment (6-mer frequency, TF over GST control) | 1.13 fold enrichment (6-mer frequency, TF over GST control) |  | 1.2 fold enrichment (6-mer frequency, TF over GST control) | 1.03 fold enrichment (6-mer frequency, TF over GST control) | 
CATTCA | 1.11 fold enrichment (6-mer frequency, TF over GST control) | 1.08 fold enrichment (6-mer frequency, TF over GST control) | 1.01 fold enrichment (6-mer frequency, TF over GST control) |  | 1.02 fold enrichment (6-mer frequency, TF over GST control) | 1.11 fold enrichment (6-mer frequency, TF over GST control) | 1.09 fold enrichment (6-mer frequency, TF over GST control) | 1.09 fold enrichment (6-mer frequency, TF over GST control)
GCTGAC | 1.08 fold enrichment (6-mer frequency, TF over GST control) | 1.09 fold enrichment (6-mer frequency, TF over GST control) | 1.11 fold enrichment (6-mer frequency, TF over GST control) |  | 1.05 fold enrichment (6-mer frequency, TF over GST control) | 1.17 fold enrichment (6-mer frequency, TF over GST control) | 1 fold enrichment (6-mer frequency, TF over GST control) | 1.12 fold enrichment (6-mer frequency, TF over GST control)
GCGTTT | 1.1 fold enrichment (6-mer frequency, TF over GST control) | 1.11 fold enrichment (6-mer frequency, TF over GST control) | 1.09 fold enrichment (6-mer frequency, TF over GST control) |  | 1.12 fold enrichment (6-mer frequency, TF over GST control) | 1.19 fold enrichment (6-mer frequency, TF over GST control) | 1.04 fold enrichment (6-mer frequency, TF over GST control) | 1.12 fold enrichment (6-mer frequency, TF over GST control)
